# PubChem BioAssay
# The other results are listed elsewhere or left out. Calls of active or inactive are those of the source.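 Rule for the calls, unless noted: active = inhibition reaching about 45% at 4 µM in either replicate (limit read from the data); inactive = the rest.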
# What was measured:
# [1] = PMA/ionomycin-induced NF-kB reporter inhibitors, Jurkat retest, confirmation, T-cell NF-kB inhibitor project, cell-based, luminescence, single concentration (AID 435020); conditions: Jurkat NF-kB luciferase, 16 h, at 4 µM, stronger effect = higher value;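 note: plate controls were PMA/ionomycin stimulated DMSO wells for no effect and unstimulated DMSO wells for full effect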
# [2] = Apaf-1 inhibitors, single-dose retest, confirmation, biochemical, fluorescence, DEVD-Rh110, 20 µM (AID 504614;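 active = mean inhibition of at least 40% at 20 µM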;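 note: plate controls were DMSO wells for no effect and DEVD-CHO caspase inhibitor control wells for full effect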); conditions: reconstituted apoptosome, caspase-3 DEVD-Rh110 fluorescence; at 20 µM; stronger effect = higher value
# [3] = Rh110 fluorescence interference by putative Apaf-1 inhibitors, confirmation, artefact control for Apaf-1 inhibitor project, biochemical, 20 µM (AID 504615;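 active = signal rise of 40% or more at 20 µM, treated as a fluorescence artifact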); conditions: quenched caspase reaction, at 20 µM, stronger effect = higher value
# [4] = activators of apoptotic CHOP UPR arm, confirmation, cell-based, CHO-CHOP luciferase reporter, single concentration (AID 463112; in the data active = activation above about 33%;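 note: 0% = DMSO wells and 100% = tunicamycin 10 µg/mL wells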); conditions: CHO-CHOP cells, CHOP-luciferase reporter luminescence; at 10 µM; stronger effect = higher value; percent of tunicamycin response, DMSO as zero
# [5] = target: Protein Mdm4 (Homo sapiens) + E3 ubiquitin-protein ligase Mdm2 (Homo sapiens) (UniProt O15151+Q00987); assay: retested Mdm2-MdmX interaction blockers, confirmation, cell-based, luminescence, single concentration, set 2 (AID 504601;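 active = mean inhibition of the luminescence signal across two replicates at or above 26 percent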); conditions: SaOS-2 split-luciferase Mdm2/MdmX complementation, at 8 µM, stronger effect = higher value
# [6] = target: Tumor necrosis factor receptor superfamily member 10B (Homo sapiens) (UniProt O14763); assay: caspase-8 TRAIL sensitization, hit retest, confirmation, cell-based, NB7+caspase-8, with/without TRAIL, luminescence panel (AID 651596; in the data active = activity above about 50%); conditions: NB7 neuroblastoma + caspase-8, TRAIL sensitization, luminescence viability, with TRAIL, mean of runs, at 10 µM, stronger effect = higher value
# [7] = as above; conditions: NB7 neuroblastoma + caspase-8, without TRAIL, luminescence viability, without TRAIL, mean of runs, at 10 µM
# [8] = target: Carboxy-terminal domain RNA polymerase II polypeptide A small phosphatase 1 (Homo sapiens) (UniProt Q9GZU7); assay: Scp-1 binding by thermal shift, confirmation, orthogonal assay for Scp-1 inhibitor project, biophysical, differential scanning fluorimetry (AID 540329;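 active = substances whose mean melting-temperature shift, as a percentage of the reference inhibitor's shift, reaches about 5.3%, limit read from the data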;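 note: 0% = Tm of DMSO wells and 100% = Tm with sodium orthovanadate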); conditions: Recombinant SCP1, Sypro Orange thermal shift Tm; at 40 µM; stronger effect = higher value
# [9] = target: Sentrin-specific protease 8 (Homo sapiens) (UniProt Q96LD8); assay: SENP8 protease inhibitors, retest, confirmation, biochemical, luminescence, single concentration (AID 488912;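 active = mean inhibition across replicates above about 50%, limit read from the data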); conditions: Recombinant SENP8, Z-RLRGG-aminoluciferin luminescence, 60 min; at 12.5 µM; stronger effect = higher value
# [10] = target: Sentrin-specific protease 6 (Homo sapiens) (UniProt Q9GZR1); assay: SENP6 protease inhibitors, confirmation, biochemical, luminescence, single concentration (AID 488915;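 active = mean inhibition above about 50% in the one-dose retest, limit read from the data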); conditions: recombinant SENP6, Z-RLRGG-aminoluciferin luminescence; at 12.5 µM; stronger effect = higher value
# [11] = target: Sentrin-specific protease 7 (Homo sapiens) (UniProt Q9BQF6); assay: SENP7 protease inhibitors, retest, confirmation, biochemical, luminescence, single concentration (AID 488917;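 active = mean inhibition above about 50% in the one-dose retest, limit read from the data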); conditions: recombinant SENP7, Z-RLRGG-aminoluciferin luminescence, 40 min; at 12.5 µM; stronger effect = higher value
# Caspase-3 (Homo sapiens) = Caspase-3 (Homo sapiens) (UniProt P42574); assay: caspase-3 protease inhibitors, confirmation, selectivity assay for SENP inhibitor project, biochemical, single concentration (AID 488918;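 active = mean inhibition above about 50%, limit read from the data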;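 note: plate controls were enzyme with DMSO for no effect and wells without caspase-3 for full effect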); conditions: purified caspase-3, Z-DEVD-aminoluciferin luminescence, 60 min; at 12.5 µM; stronger effect = higher value
# [12] = luciferase luminescence interference by compounds, confirmation, artefact control for SENP inhibitor project, biochemical, single concentration, SENP8 reaction pre-completed (AID 488919;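 active = mean inhibition above about 50% when retested at one dose, limit read from the data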;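 note: plate controls were DMSO wells with completed reaction for no effect and substrate without enzyme for full effect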); conditions: Pre-incubated SENP8/Z-RLRGG-aminoluciferin, at 12.5 µM, stronger effect = higher value
# [13] = inhibition of Brca1/Bard1 split-luciferase complementation, confirmation, counter-screen for Mdm2/MdmX interaction inhibitor project, luminescence, single concentration (AID 504668; call rule not given here); conditions: Brca1/Bard1 bimolecular luciferase complementation counterscreen, at 8 µM, stronger effect = higher value
# [14] = target: COP9 signalosome complex subunit 5 (Homo sapiens) (UniProt Q92905); assay: Csn5 deneddylation inhibitors, confirmation, biochemical, fluorescence polarization, single concentration, SCF-Nedd8OG substrate (AID 720654; in the data active = inhibition above about 50%;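 note: 0% = DMSO with enzyme and 100% = no enzyme wells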); conditions: Csn5 deneddylation of SCF-Nedd8OG, 90 min, at 16.6 µM, stronger effect = higher value
# [15] = target: 72 kDa type IV collagenase (Homo sapiens) (UniProt P08253); assay: MMP-2 protease inhibition counter-screen, confirmation, counter-screen for CSN deneddylation inhibitor project, biochemical, fluorescence, single concentration (AID 720655;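 active = corrected plate-normalized z-score of 5 or more, or -5 or less, or inhibition of 15% or more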;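 note: plate controls were DMSO wells with enzyme for no effect and buffer wells lacking MMP-2 for full effect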); conditions: recombinant MMP-2, FRET substrate fluorescence, 60 min; at 16.6 µM
# Prothrombin (Bos taurus) = Prothrombin (Bos taurus) (UniProt P00735); assay: bovine thrombin inhibition counter-screen, confirmation, counter-screen for CSN deneddylation inhibitor project, biochemical, fluorescence polarization, single concentration (AID 720656;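 active = inhibition at or above a set limit, with a fluorescence interference ratio between 0.5 and a set maximum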); conditions: bovine thrombin cleavage of Ub4-pepOG, at 16.6 µM, stronger effect = higher value
# [16] = inhibitors of PAF-induced NF-kB signaling, retest, confirmation, cell-based, GFP fluorescence, single concentration (AID 602472; in the data active = inhibition above about 40%;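 note: stimulus PAF is a Pseudomonas aeruginosa filtrate and not platelet activating factor; plate controls were DMSO wells with stimulus for no effect and unstimulated DMSO wells for full effect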); conditions: KKLEB CF airway cells, overnight, at 5 µM, stronger effect = higher value
# [17] = inhibitors of PAF-induced NFkB signaling in CF airway cells, dose response, cell-based, uHTS hits, panel, cytotoxicity readout (AID 624344); conditions: CF bronchial epithelial cells, PAF-induced NFkB reporter inhibition, with PAF, run 1; at 79 µM (top of the series) unless noted
# [18] = as above; conditions: CF bronchial epithelial cells, PAF-induced NFkB reporter inhibition, with PAF, run 2; at 79 µM (top of the series) unless noted
# [19] = Peg3 promoter reporter inhibitors, retest, confirmation, cell-based, HeLa, luciferase reporter, single concentration (AID 602417;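 active = at 20 µM dose, 40% or more inhibition averaged across four replicates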); conditions: HeLa PEG-Prom luciferase reporter, luminescence, overnight; at 20 µM; stronger effect = higher value
# PEG-3 [20] = target: PEG-3 (UniProt Q6IN02); assay: Peg3 promoter luciferase inhibitors, potency, dose response, cell-based, HeLa, CREF/GAPDH counter-screen panel (AID 624167); conditions: CREF/GAPDH counter-screens; HeLa PEG-Prom luciferase reporter, overnight, run 1, dose range 1, at 100 µM (top of the series) unless noted
# PEG-3 [21] = target: PEG-3 (UniProt Q6IN02); assay: as above; conditions: CREF/GAPDH counter-screens; HeLa PEG-Prom luciferase reporter, overnight, run 2, dose range 1, at 100 µM (top of the series) unless noted
# Rat fibroblasts (CREF) [22] = assay: as above; conditions: CREF/GAPDH counter-screens; run 1, dose range 1, at 100 µM (top of the series)
# Rat fibroblasts (CREF) [23] = assay: as above; conditions: CREF/GAPDH counter-screens; run 2, dose range 1, at 100 µM (top of the series)
# Chain of Sentrin-specific protease 8 (Homo sapiens) (Q96LD8 whole entry, looked up): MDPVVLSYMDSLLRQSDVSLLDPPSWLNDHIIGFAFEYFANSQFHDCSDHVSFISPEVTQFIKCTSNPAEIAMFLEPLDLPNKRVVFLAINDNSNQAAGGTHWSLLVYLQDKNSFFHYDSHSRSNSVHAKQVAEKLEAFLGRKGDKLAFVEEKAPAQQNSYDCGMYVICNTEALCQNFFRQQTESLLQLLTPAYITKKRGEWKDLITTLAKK
# Chain of Caspase-3 (Homo sapiens) (P42574 28-227 limits assumed): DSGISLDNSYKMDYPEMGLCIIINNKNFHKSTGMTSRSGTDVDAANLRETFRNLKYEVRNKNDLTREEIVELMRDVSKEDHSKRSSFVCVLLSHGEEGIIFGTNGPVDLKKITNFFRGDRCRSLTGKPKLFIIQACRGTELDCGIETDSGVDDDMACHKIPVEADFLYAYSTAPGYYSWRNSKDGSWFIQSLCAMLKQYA
# Chain of Sentrin-specific protease 7 (Homo sapiens) (Q9BQF6 706-1050 limits assumed): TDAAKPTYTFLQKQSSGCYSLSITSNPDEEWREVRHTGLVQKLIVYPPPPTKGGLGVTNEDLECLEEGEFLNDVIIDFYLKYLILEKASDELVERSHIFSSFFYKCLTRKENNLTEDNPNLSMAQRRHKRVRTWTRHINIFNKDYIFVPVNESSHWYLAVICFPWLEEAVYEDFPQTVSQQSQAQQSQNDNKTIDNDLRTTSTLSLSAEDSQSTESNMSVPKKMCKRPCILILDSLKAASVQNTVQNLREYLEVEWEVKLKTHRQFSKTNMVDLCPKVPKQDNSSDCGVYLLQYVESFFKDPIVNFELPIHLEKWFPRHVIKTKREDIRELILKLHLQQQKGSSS
# Chain of Tumor necrosis factor receptor superfamily member 10B (Homo sapiens) (O14763 whole entry, looked up): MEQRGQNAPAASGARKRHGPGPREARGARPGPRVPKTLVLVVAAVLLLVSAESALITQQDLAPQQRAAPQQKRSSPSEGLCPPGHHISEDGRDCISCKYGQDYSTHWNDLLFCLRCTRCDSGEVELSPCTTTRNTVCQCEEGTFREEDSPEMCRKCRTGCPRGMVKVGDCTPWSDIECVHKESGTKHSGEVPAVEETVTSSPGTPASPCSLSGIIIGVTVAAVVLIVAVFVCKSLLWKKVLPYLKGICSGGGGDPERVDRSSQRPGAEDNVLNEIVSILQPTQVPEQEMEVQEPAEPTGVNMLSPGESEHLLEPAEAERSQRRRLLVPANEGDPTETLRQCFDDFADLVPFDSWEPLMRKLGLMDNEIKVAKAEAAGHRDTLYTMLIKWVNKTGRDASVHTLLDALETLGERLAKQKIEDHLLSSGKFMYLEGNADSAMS
# Chain of Sentrin-specific protease 6 (Homo sapiens) (Q9GZR1 628-1112 limits assumed): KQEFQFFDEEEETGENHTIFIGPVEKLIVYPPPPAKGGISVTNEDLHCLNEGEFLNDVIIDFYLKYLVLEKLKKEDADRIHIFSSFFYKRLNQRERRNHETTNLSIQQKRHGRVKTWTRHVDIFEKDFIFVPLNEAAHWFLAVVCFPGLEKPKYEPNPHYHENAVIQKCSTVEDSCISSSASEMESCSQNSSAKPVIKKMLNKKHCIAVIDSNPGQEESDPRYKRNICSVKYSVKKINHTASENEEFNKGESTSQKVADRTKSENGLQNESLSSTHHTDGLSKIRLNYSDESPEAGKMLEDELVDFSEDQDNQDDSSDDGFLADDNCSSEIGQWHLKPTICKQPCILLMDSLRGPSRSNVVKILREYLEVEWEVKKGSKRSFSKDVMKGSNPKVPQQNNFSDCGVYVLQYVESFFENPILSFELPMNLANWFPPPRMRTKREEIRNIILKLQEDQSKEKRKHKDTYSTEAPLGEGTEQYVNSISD
# Chain of PEG-3 (Q6IN02 whole entry, looked up): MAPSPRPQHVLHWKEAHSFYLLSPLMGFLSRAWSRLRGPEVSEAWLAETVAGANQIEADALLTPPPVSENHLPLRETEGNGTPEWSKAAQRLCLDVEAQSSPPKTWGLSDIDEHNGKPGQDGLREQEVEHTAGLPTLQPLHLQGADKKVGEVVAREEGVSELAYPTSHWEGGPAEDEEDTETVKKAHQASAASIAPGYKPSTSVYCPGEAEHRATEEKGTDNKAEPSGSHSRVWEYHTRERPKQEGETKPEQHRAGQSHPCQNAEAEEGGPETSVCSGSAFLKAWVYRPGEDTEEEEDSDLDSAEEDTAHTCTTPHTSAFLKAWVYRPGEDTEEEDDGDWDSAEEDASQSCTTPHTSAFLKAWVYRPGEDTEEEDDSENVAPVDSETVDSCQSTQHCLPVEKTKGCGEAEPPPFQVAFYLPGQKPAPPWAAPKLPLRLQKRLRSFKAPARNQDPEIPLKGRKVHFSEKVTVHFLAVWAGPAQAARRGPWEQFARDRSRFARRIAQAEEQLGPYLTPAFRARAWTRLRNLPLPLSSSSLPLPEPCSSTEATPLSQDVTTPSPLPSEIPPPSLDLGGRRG
# Chain of Protein Mdm4 (Homo sapiens) + E3 ubiquitin-protein ligase Mdm2 (Homo sapiens) (O15151 whole entry, looked up): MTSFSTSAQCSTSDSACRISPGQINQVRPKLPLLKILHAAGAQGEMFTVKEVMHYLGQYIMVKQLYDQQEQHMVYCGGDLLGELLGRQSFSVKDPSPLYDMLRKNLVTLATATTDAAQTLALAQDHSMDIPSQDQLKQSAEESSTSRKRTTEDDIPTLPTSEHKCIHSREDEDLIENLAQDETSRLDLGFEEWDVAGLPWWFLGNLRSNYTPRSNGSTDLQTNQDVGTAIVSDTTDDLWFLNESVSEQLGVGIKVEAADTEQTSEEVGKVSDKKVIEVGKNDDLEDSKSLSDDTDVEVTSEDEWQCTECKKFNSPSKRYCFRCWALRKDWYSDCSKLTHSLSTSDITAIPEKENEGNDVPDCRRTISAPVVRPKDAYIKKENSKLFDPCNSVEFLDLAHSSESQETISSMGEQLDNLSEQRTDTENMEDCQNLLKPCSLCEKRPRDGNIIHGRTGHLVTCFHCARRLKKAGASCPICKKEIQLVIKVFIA
# Chain of Protein Mdm4 (Homo sapiens) + E3 ubiquitin-protein ligase Mdm2 (Homo sapiens) (Q00987 whole entry, looked up): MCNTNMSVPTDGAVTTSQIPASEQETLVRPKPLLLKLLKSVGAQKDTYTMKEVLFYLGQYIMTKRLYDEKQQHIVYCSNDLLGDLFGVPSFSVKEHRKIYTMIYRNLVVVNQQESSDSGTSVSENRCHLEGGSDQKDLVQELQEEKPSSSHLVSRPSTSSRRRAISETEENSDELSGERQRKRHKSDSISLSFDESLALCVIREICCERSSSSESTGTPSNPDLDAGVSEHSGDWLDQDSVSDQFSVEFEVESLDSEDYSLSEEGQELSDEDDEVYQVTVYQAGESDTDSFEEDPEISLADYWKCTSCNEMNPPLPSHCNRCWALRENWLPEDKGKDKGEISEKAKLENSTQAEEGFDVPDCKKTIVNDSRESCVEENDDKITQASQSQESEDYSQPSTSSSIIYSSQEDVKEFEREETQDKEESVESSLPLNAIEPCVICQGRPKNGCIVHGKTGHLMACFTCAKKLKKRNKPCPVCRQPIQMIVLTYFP
# Chain of COP9 signalosome complex subunit 5 (Homo sapiens) (Q92905 whole entry, looked up, one chain of several): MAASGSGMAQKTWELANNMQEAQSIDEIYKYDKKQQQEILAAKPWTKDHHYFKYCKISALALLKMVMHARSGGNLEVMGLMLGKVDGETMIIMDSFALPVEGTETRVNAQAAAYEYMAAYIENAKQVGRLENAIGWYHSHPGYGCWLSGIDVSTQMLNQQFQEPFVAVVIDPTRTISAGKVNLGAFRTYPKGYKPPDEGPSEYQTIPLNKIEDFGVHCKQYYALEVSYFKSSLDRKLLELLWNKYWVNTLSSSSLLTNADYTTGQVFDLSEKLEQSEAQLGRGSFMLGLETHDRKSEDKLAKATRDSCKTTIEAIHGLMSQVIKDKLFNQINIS
# Chain of 72 kDa type IV collagenase (Homo sapiens) (P08253 whole entry, looked up): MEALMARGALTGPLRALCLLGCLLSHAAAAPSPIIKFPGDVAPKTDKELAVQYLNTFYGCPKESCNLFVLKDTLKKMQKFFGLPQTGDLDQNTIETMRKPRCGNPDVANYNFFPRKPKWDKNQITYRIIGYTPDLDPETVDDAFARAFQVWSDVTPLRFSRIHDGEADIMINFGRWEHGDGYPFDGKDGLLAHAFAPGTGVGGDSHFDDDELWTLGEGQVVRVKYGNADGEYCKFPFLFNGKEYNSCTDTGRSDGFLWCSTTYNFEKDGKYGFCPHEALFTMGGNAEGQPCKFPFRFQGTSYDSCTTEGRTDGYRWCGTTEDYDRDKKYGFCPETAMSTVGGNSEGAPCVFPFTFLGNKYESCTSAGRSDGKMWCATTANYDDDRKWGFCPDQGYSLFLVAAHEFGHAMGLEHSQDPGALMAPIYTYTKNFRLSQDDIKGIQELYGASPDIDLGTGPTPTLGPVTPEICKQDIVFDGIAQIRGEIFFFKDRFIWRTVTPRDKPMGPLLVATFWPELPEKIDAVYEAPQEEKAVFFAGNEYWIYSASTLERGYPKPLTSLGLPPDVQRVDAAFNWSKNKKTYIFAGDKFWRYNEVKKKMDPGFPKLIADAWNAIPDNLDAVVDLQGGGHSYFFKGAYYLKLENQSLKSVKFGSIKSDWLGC
# Chain of Prothrombin (Bos taurus) (P00735 whole entry, looked up): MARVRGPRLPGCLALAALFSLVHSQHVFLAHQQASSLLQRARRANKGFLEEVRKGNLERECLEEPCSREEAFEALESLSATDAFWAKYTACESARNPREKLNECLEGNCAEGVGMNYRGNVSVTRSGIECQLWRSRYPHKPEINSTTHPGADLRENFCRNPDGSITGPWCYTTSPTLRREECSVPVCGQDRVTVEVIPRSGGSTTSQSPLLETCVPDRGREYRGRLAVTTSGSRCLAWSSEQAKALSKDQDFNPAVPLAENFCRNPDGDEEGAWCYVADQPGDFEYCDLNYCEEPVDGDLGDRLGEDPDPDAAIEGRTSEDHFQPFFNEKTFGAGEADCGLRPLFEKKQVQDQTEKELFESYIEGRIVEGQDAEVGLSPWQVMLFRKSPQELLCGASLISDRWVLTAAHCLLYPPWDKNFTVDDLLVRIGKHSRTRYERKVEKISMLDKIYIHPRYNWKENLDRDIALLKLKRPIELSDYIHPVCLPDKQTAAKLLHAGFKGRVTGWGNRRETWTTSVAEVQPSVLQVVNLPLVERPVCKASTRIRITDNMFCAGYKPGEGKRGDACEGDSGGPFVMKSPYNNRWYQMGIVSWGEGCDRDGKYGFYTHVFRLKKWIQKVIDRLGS
smiles,measurement,setting,value
CCOc1[nH]n(-c2ccc(Cl)cc2)c(=O)c1C=Nc1ccc(O)cc1,inhibition,[1],6% (inactive)
same,inhibition,[2],14.8% (inactive)
same,activation (fluorescence interference),[3],5.36% (inactive)
CCCc1cc(=S)n2c([nH]c3ccccc32)c1C#N,activation,[4],-0.45% (inactive)
Cc1cc(C(=O)CCl)c(C)n1CC1COc2ccccc2O1 (configuration not stated),activation,[4],60.3% (active)
NC(N)=N/N=C/c1ccc(OCc2ccc(Cl)cc2Cl)cc1,inhibition,[1],-12.9% (inactive)
same,inhibition,[5],102% (active)
same,inhibition,[2],35.8% (inactive)
same,activation (fluorescence interference),[3],-0.23% (inactive)
same,activity,[6],58.8%
same,activity,[7],95.5%
CC1(C)CC(N2CCN(C(c3ccccc3)c3ccccc3)CC2)=CC(=[N+]2CCCCC2)C1,inhibition,[1],69.6% (active)
same,activity,[6],74.7%
same,activity,[7],56.2%
Cc1cc(C(=O)OCC(=O)NCc2ccco2)c(C)n1-c1ccccc1,inhibition,[1],6.4% (inactive)
same,thermal shift relative to vanadate control,[8],-3.06% (inactive)
c1ccc2[nH]c(-c3nc4ccccc4[nH]3)nc2c1,inhibition,[1],-90% (inactive)
same,inhibition,[9],-14.2% (inactive)
same,inhibition,[10],42.7% (inactive)
same,inhibition,[11],77.8% (active)
same,inhibition,Caspase-3 (Homo sapiens),77.3% (active)
same,inhibition,[12],50.8% (active)
same,activity,[6],80.2%
same,activity,[7],77.8%
COc1cccc(/C=N/NC(=O)c2[nH]nc3c2CCc2ccccc2-3)c1O,inhibition,[1],39.9% (inactive)
same,inhibition,[13],27% (active)
same,inhibition,[14],20.6% (inactive)
same,inhibition,[15],34.7% (active)
same,inhibition,Prothrombin (Bos taurus),30.2% (active)
COc1ccc(N=C(C)c2sc3ccccc3c2O)cc1,inhibition,[1],-7.85% (inactive)
same,inhibition,[9],16.5% (inactive)
same,inhibition,[10],19.5% (inactive)
same,inhibition,[11],14.7% (inactive)
same,inhibition,Caspase-3 (Homo sapiens),9.6% (inactive)
same,inhibition,[12],-5.1% (inactive)
O=C(CSc1cccc2cccnc12)N/N=C/c1cccnc1,activation,[4],265% (active)
COc1ccc(C2=Nn3c(nnc3-c3ccccc3OC)SC2)cc1OC1CCCC1,inhibition,[1],58% (active)
same,inhibition,[16],98.4% (active)
same,inhibition,[17],98.7%
same,inhibition,[18],118% [at 39.5 µM]
Cc1cccc(CS(=O)(=O)c2ncc(Cl)c(C(=O)Nc3ccc(F)cc3)n2)c1,inhibition,[19],95.7% (active)
same,inhibition,PEG-3 [20],99.1%
same,inhibition,PEG-3 [21],98.3%
same,inhibition,Rat fibroblasts (CREF) [22],100%
same,inhibition,Rat fibroblasts (CREF) [23],96.3%
CSc1nnc(NC(=O)c2nc(S(=O)(=O)Cc3ccc(C)cc3)ncc2Cl)s1,activity,[6],74.5%
same,activity,[7],82.2%
c1ccc(CN=C2Nc3ccccc3CS2)nc1,inhibition,[9],48.6% (inactive)
same,inhibition,[10],41.9% (inactive)
same,inhibition,[11],74.7% (active)
same,inhibition,Caspase-3 (Homo sapiens),76.5% (active)
same,inhibition,[12],57.5% (active)
O=C(Nc1ccc(NC(=O)c2ccco2)c(Cl)c1)c1cccc([N+](=O)[O-])c1,inhibition,[9],8.7% (inactive)
same,inhibition,[10],6.1% (inactive)
same,inhibition,[11],-6.7% (inactive)
same,inhibition,Caspase-3 (Homo sapiens),-0.7% (inactive)
same,inhibition,[12],-0.2% (inactive)
